Assay results reported in paper PMC4336329 (PLoS ONE, 2015).
The whole screen tested about 310,000 compounds, of which about 14,000 (4.5%) showed an effect of 50% or more. The effect is printed as a negative number. The sample holds strong results, similar compounds and a random draw of the others, so the mix is not that of the screen.

Biological target: human ether-à-go-go-related gene (hERG) potassium channel (human, UniProt Q12809)
Assay: primary screen, population patch clamp on CHO cells stably expressing hERG; higher = less effect of the substance
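Further: peak tail current of the secondary pulse compared with the same well before compound.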

human ether-à-go-go-related gene (hERG) potassium channel, sequence (Q12809 whole entry, looked up): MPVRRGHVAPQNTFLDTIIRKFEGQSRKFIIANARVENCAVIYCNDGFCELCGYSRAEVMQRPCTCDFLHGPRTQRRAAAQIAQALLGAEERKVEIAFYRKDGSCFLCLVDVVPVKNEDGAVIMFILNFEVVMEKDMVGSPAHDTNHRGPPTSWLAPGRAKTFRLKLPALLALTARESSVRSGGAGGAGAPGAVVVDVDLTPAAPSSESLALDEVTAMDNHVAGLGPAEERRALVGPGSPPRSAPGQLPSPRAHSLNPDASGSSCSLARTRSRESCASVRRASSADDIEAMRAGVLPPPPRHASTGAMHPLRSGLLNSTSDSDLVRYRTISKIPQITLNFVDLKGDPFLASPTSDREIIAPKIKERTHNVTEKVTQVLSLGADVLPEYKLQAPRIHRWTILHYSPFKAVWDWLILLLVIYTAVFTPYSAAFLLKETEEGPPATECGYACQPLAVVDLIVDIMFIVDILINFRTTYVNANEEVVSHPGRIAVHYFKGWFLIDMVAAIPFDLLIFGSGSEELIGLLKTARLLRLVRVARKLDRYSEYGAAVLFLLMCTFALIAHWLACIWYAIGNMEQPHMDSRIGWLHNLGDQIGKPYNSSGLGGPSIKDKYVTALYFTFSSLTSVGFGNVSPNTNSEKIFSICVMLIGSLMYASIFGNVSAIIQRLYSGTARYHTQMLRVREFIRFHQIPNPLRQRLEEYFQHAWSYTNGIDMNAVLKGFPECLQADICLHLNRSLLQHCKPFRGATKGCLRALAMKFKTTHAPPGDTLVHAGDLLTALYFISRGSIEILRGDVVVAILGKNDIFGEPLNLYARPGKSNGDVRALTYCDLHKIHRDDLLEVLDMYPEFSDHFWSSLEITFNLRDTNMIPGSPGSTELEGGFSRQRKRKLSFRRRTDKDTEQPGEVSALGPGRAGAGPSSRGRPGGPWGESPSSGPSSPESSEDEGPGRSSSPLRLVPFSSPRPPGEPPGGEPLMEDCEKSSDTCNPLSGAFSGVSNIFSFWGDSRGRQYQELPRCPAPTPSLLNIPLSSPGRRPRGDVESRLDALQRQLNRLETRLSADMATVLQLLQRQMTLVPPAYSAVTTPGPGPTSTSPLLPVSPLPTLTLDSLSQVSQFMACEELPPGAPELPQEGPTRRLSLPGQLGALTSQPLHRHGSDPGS

Structure (SMILES) | hERG current change (%, negative = inhibition) at 10uM [%]
Cc1nc(N=Nc2ccc(O)cc2)n[nH]1 | 7.01
CC(C)(C)N(Cc1cc2ccccc2[nH]c1=O)C(=O)C1CCCCC1 | -11.9
COc1ccc(C(=O)N2CCN(c3ccc(F)cc3)CC2)cc1S(=O)(=O)NC1CC1 | -59.2
CN(C)CCNC(C(=O)Nc1cccc(S(=O)(=O)N2CCOCC2)c1)c1ccccc1 (stereo not shown) | -70.3
O=C(NCCSCc1ccccc1)c1ccc(C2SCC(=O)N2Cc2ccccc2)cc1 (stereo not shown) | -8.07
Cc1ccc(Sc2nc3c(c(=O)[nH]c(=O)n3C)n2CCc2ccccc2)cc1 | 5.16
CCn1cc(C(=O)N2CCN(c3ccccc3OC)CC2)c2cc(OC)c(OC)cc2c1=O | -1.96
O=C(O)/C(=C\c1cccs1)c1ccccc1 | 0.00478
CC1CCC(C(C)C)C(OCC(O)CN2CCN(Cc3ccccc3)CC2)C1.Cl (stereo not shown) | -66.5
COc1ccc(S(=O)(=O)N2CCc3ccccc32)cc1C(=O)Nc1ccc(C(N)=O)cc1 | 9.8
CC12CCC(C(=O)N(c3cccc(Cl)c3)C1=O)C2(C)C (stereo not shown) | -4.23
O=C(c1ccccc1OCc1ccccc1Br)N1CCN(c2ncccn2)CC1 | -37.2
NS(=O)(=O)c1ccc(NC(=O)CN2CCN(S(=O)(=O)c3ccc(F)cc3)CC2)cc1 | 7.15
O=C(CSc1nnc(-c2ccccc2)o1)N1CCOCC1 | 6.37
COc1ccc(OC)c(NC(=S)N2CCN(C/C=C/c3ccccc3)CC2)c1 | -33
O=C(c1cccc(NS(=O)(=O)c2cccc(F)c2)c1)N1CCN(c2ccccc2)CC1 | -8.41
CCCN1CCC(NC(=S)Nc2ccc([N+](=O)[O-])cc2)CC1 | -52.6
O=C(O)CCC(=O)N1CCN(S(=O)(=O)c2ccc3ccccc3c2)CC1 | 25.6
C[C@@]12CCC3[C@@](CCC4[C@@]3(C)CCC[C@@]4(C)C(=O)N3CCCCC3)(CC1=O)C2 (stereo partly shown) | 7.27
CCOc1cc(-c2cn(S(=O)(=O)c3cccc4nsnc34)nc2N)cc(OCC)c1OCC | 0.719
CCCn1c(N)c(C(=O)CSc2nnc(Cc3ccccc3)o2)c(=O)n(C)c1=O | -0.939
O=C(NC1CCCC1)C1(c2ccccc2)CCN(S(=O)(=O)c2ccccc2)CC1 | -6.14
CC[N+](CC)(CC)CC(=O)Nc1ccc(SC(F)F)cc1.[Cl-] | -3.41
Cc1csc(=O)n1CC(=O)OCC(=O)Nc1cc(Cl)ccc1[N+](=O)[O-] | -17.8
CC(NC(=S)NCCc1ccccc1)C(c1cccs1)N1CCN(Cc2ccccc2)CC1 (stereo not shown) | -41.3
